Consider 31 compounds from ChEMBL document CHEMBL1961873, “Compounds: GSK PKIS; Assays: Nanosyn kinase panel” (2012).

Broadly, the inhibition is the relative decrease from the control value, in per cent.

Values joined by “and” are separate entries in the source; they are usually repeats but may differ in a detail not shown here. Identical values can stand only once.

One test concerns the target T1, Rhodopsin kinase GRK7 (Homo sapiens) (UniProt Q8WTQ7).
T1 sequence (whole entry): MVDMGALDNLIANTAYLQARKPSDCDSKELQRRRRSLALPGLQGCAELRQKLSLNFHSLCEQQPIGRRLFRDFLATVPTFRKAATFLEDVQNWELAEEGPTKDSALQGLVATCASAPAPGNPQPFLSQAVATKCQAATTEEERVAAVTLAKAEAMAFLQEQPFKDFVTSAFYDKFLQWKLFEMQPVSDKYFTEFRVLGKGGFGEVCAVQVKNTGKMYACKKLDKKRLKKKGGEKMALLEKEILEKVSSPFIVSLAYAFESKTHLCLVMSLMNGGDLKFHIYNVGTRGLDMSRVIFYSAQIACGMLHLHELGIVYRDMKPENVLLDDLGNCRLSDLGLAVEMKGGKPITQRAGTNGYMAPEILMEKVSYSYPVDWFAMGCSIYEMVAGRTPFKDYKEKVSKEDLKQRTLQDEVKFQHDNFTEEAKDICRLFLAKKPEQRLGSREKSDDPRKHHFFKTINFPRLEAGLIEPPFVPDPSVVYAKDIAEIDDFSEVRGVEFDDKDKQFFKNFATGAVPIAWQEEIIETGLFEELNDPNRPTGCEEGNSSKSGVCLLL
As to conditions: at 0.1 µM.
In the case of `Nc1nonc1-c1nc2cnccc2n1C1CC1`, the inhibition is -3.85% and 3.25%.

Consider `NS(=O)(=O)c1cccc(N/C=C2\C(=O)Nc3ccccc32)c1`, for which the inhibition is 2.36%.

`CC1=C(C(=O)Nc2ccc3[nH]ncc3c2)C(c2ccc(F)cc2)N=C(c2ccc(C(F)(F)F)nc2)N1` (configuration not stated): the inhibition is 0.19%.

For the compound `CNC(=O)c1cncc(/C=C/c2ccccc2C)c1`, the inhibition stood at 3.15%.

As for `CN1CCC(C(=O)Nc2n[nH]c3nc(-c4ccc(O)cc4)c(Br)cc23)CC1`, the inhibition is 5.9% and 4.12%.

Take `Cc1cc(O)cc(C)c1/C=C/c1cncc(C(N)=O)c1`: the inhibition was 0.88%.

On to `CS(=O)(=O)Nc1ccc(-c2cc(-c3ccccc3)cc(C(N)=O)c2N)cc1`, for which the inhibition amounted to 7.08%.

For `CS(=O)(=O)CCNCc1ccc(-c2ccc3ncnc(Nc4ccc(OCc5ccccc5)cc4)c3c2)o1`, the inhibition came to 4.51%.

Consider `CCOc1ccc2c(-c3ccnc(Nc4cc(OC)cc(C(F)(F)F)c4)n3)cnn2n1`, for which the inhibition is -0.23%.

`Cc1cc(O)cc(C)c1/C=C/c1cncc(C(=O)OC(C)(C)C)c1`: the inhibition was found to be 7.07%.

On to `O=C1Nc2ccccc2/C1=C1\CCc2cc(O)ccc21`, for which the inhibition was determined as 3.45%.

Take `CCS(=O)(=O)c1ccc(OC)c(Nc2ncc(-c3cccc(F)c3)o2)c1`: the inhibition amounted to 9.79%.

Take `COc1cccc(Nc2nccc(-c3cnn4ncccc34)n2)c1`: the inhibition came to 1.07%.

On to `Nc1ncnc2occ(-c3ccc(NC(=O)Nc4cc(C(F)(F)F)ccc4F)cc3)c12`, for which the inhibition was 0.46% and 3.18%.

Take `O=C(Nc1n[nH]c2nnc(-c3cccnc3)cc12)C1CC1`: the inhibition stood at 2.31%.

For `O=C(O[C@H]1CN[C@H](C#Cc2cc3ncnc(Nc4ccc5c(cnn5Cc5ccccc5)c4)c3s2)C1)N1CCOCC1`, the inhibition is 2.39%.

Regarding `COc1cc(N2CCN(C(C)C)CC2)ccc1Nc1nc(Nc2cccc3ncccc23)c2cc[nH]c2n1`, the inhibition is -2.45%.

`CS(=O)(=O)CCNCc1ccoc1-c1ccc2ncnc(Nc3ccc(OCc4ccccc4)cc3)c2c1`: the inhibition came out at 4.11%.

Turning to `CCN1CCC(C(=O)Nc2n[nH]c3nnc(-c4cccc(F)c4F)cc23)CC1`, the inhibition is 3.51%.

Take `COc1ccc(-c2nn3ncccc3c2-c2ccnc(Nc3ccc(F)c(F)c3)n2)cc1`: the inhibition came out at 6.45%.

For the compound `CCS(=O)(=O)c1ccc(OC)c(Nc2ncc(-c3cccc(C(C)=O)c3)o2)c1`, the inhibition came to 4.52%.

In the case of `c1cnn2ncc(-c3ccnc(NCCCN4CCOCC4)n3)c2c1`, the inhibition was 20.1%.

For `CN(C)CCNC(=O)Nc1ccc(N(C)c2ccnc(Nc3ccc(CS(C)(=O)=O)cc3)n2)cc1`, the inhibition is 3.11%.

As to `CCn1c(-c2nonc2N)nc2cncc(C(=O)NCCNC)c21`, the inhibition stood at 9.46%.

Turning to `COc1cc(N2CCN(C(C)C)CC2)ccc1Nc1nc(Nc2cccc(F)c2C(=O)O)c2cc[nH]c2n1`, the inhibition stood at 3.79%.

`COC(=O)Nc1nc2cc(Oc3ccc(NC(=O)Nc4ccccc4)cc3)ccc2[nH]1`: the inhibition turned out to be 4.75%.

`NC(=O)c1ccc2c(-c3ccnc(NCCCO)n3)c(-c3ccc(F)cc3)nn2c1`: the inhibition is 1.93%.

Turning to `CS(=O)(=O)Nc1ccc(-c2ccc3c(NC(=O)C4CC4)n[nH]c3c2)cc1`, the inhibition is 5.28%.

Regarding `COC(=O)Nc1nc2ccc(Oc3ccc(NC(=O)Nc4cc(C(F)(F)F)ccc4F)cc3)cc2s1`, the inhibition is -0.68%.

With `COc1ccccc1-c1cc(/C=C2\C(=O)Nc3ncc(Br)cc32)cc(Br)c1O`, the inhibition came to 28.7%.

For the compound `Cc1nnc(-c2cccc(-c3ccc(C(=O)NCC4CC4)cc3)c2)o1`, the inhibition turned out to be 6.78%.

The next test addresses T1, Rhodopsin kinase GRK7 (Homo sapiens). As to conditions: at 1 µM.
For `Nc1nonc1-c1nc2cnccc2n1C1CC1`, the inhibition was -0.48% and 7.79%.

Take `NS(=O)(=O)c1cccc(N/C=C2\C(=O)Nc3ccccc32)c1`: the inhibition amounted to 9.13%.

On to `CC1=C(C(=O)Nc2ccc3[nH]ncc3c2)C(c2ccc(F)cc2)N=C(c2ccc(C(F)(F)F)nc2)N1` (configuration not stated), for which the inhibition is -2.93%.

Turning to `CNC(=O)c1cncc(/C=C/c2ccccc2C)c1`, the inhibition came out at 0.44%.

As for `CN1CCC(C(=O)Nc2n[nH]c3nc(-c4ccc(O)cc4)c(Br)cc23)CC1`, the inhibition was 16.7% and -0.01%.

Take `Cc1cc(O)cc(C)c1/C=C/c1cncc(C(N)=O)c1`: the inhibition was -1.37%.

On to `CS(=O)(=O)Nc1ccc(-c2cc(-c3ccccc3)cc(C(N)=O)c2N)cc1`, for which the inhibition was found to be 1.49%.

As to `CS(=O)(=O)CCNCc1ccc(-c2ccc3ncnc(Nc4ccc(OCc5ccccc5)cc4)c3c2)o1`, the inhibition amounted to 4.87%.

Turning to `CCOc1ccc2c(-c3ccnc(Nc4cc(OC)cc(C(F)(F)F)c4)n3)cnn2n1`, the inhibition came out at 16.9%.

Turning to `Cc1cc(O)cc(C)c1/C=C/c1cncc(C(=O)OC(C)(C)C)c1`, the inhibition turned out to be 6.87%.

As to `O=C1Nc2ccccc2/C1=C1\CCc2cc(O)ccc21`, the inhibition was determined as 11.4%.

Take `CCS(=O)(=O)c1ccc(OC)c(Nc2ncc(-c3cccc(F)c3)o2)c1`: the inhibition was determined as 3.77%.

As for `COc1cccc(Nc2nccc(-c3cnn4ncccc34)n2)c1`, the inhibition was -2.16%.

With `Nc1ncnc2occ(-c3ccc(NC(=O)Nc4cc(C(F)(F)F)ccc4F)cc3)c12`, the inhibition is -5.44% and -7.01%.

On to `O=C(Nc1n[nH]c2nnc(-c3cccnc3)cc12)C1CC1`, for which the inhibition was -1.4%.

Consider `O=C(O[C@H]1CN[C@H](C#Cc2cc3ncnc(Nc4ccc5c(cnn5Cc5ccccc5)c4)c3s2)C1)N1CCOCC1`, for which the inhibition came out at 0.44%.

Regarding `COc1cc(N2CCN(C(C)C)CC2)ccc1Nc1nc(Nc2cccc3ncccc23)c2cc[nH]c2n1`, the inhibition was determined as 0.29%.

As to `CS(=O)(=O)CCNCc1ccoc1-c1ccc2ncnc(Nc3ccc(OCc4ccccc4)cc3)c2c1`, the inhibition was -0.84%.

For `CCN1CCC(C(=O)Nc2n[nH]c3nnc(-c4cccc(F)c4F)cc23)CC1`, the inhibition was -1.02%.

With `COc1ccc(-c2nn3ncccc3c2-c2ccnc(Nc3ccc(F)c(F)c3)n2)cc1`, the inhibition is 7.95%.

Regarding `CCS(=O)(=O)c1ccc(OC)c(Nc2ncc(-c3cccc(C(C)=O)c3)o2)c1`, the inhibition came out at 4.18%.

In the case of `c1cnn2ncc(-c3ccnc(NCCCN4CCOCC4)n3)c2c1`, the inhibition was determined as 15.5%.

As to `CN(C)CCNC(=O)Nc1ccc(N(C)c2ccnc(Nc3ccc(CS(C)(=O)=O)cc3)n2)cc1`, the inhibition is -0.51%.

Turning to `CCn1c(-c2nonc2N)nc2cncc(C(=O)NCCNC)c21`, the inhibition is 7.46%.

Consider `COc1cc(N2CCN(C(C)C)CC2)ccc1Nc1nc(Nc2cccc(F)c2C(=O)O)c2cc[nH]c2n1`, for which the inhibition was found to be 5.95%.

For the compound `COC(=O)Nc1nc2cc(Oc3ccc(NC(=O)Nc4ccccc4)cc3)ccc2[nH]1`, the inhibition is 15.2%.

Take `NC(=O)c1ccc2c(-c3ccnc(NCCCO)n3)c(-c3ccc(F)cc3)nn2c1`: the inhibition was 4.08%.

Turning to `CS(=O)(=O)Nc1ccc(-c2ccc3c(NC(=O)C4CC4)n[nH]c3c2)cc1`, the inhibition was determined as 2.36%.

Take `COC(=O)Nc1nc2ccc(Oc3ccc(NC(=O)Nc4cc(C(F)(F)F)ccc4F)cc3)cc2s1`: the inhibition is 6.1%.

Turning to `COc1ccccc1-c1cc(/C=C2\C(=O)Nc3ncc(Br)cc32)cc(Br)c1O`, the inhibition worked out at 57.2%.

As for `Cc1nnc(-c2cccc(-c3ccc(C(=O)NCC4CC4)cc3)c2)o1`, the inhibition is 6.04%.
